In the library only some 1.8% were active in any assay of this set; here they are far more common.
GC-A act: GC-A (human) enzyme activation. AID 1671463. HEK293 GC-A cells, cGMP TR-FRET, EC30 ANP; 0% at EC30 ANP, 100% saturating ANP. P16066. 370,000 compounds, 0.14% hits. activation, % at 10 µM; in the data active means activation above about 40%
Granule exo inh: lytic granule exocytosis inhibition; inhibition, % at 10 µM; TALL-104 LAMP-1 surface exposure, flow cytometry; cells stimulated with thapsigargin and PMA; 360,000 compounds, 0.66% hits;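 active means inhibition above about 55%, limit read from the data; inconclusive means no clear call, values can overlap the other calls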
NPR2 activator: GC-B (human) receptor activation | 370,000 compounds, 0.11% hits | P20594 | AID 1920062 | activation, % at 10 µM | HEK293-GC-B cells, CNP EC30, cGMP TR-FRET; 0% at EC30 CNP, 100% saturating CNP;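 active means activation at 10 µM reaching about 35% in either raw or pattern-adjusted values, limit read from the data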
Myeloid diff MLP: compounds promoting myeloid differentiation; ER-HoxA9 myeloid progenitors, lysozyme-GFP differentiation, flow cytometry; calls only at 10 µM; 360,000 compounds, 1% hits; AID 624256;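 active means normalized GFP-positive differentiation at or above the plate's own cutoff, the solvent-only control mean plus 3 SD; inconclusive means no clear call, values can overlap the other calls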;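 further: cells exposed to compound for four days before flow analysis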
Of the large screens only hits and unclear results are named; the others gave an inactive call.

CCOC(=O)N1CCN(C(=O)CN(C2CCCCC2)S(=O)(=O)c2ccc(Cl)cc2)CC1	Myeloid diff MLP active
CCN(CC)C(=O)c1ccc(Cc2cn(C)c3ccccc23)nc1	none
Cn1cc(C2=C(c3ccc(Cl)cc3Cl)C(=O)NC2=O)c2ccccc21	Myeloid diff MLP active
COc1ccc(OC)c(N(C(=O)c2ccco2)C(C(=O)NC2CCCC2)c2ccc(N3CCOCC3)cc2)c1 (centres undefined)	none
Clc1ccc(-c2nnc(Sc3nc4ccccc4o3)c3ccccc23)cc1	none
Clc1ccc2c(NCCNC3CCCCC3)ccnc2c1	Myeloid diff MLP active
O=C(NC1CCCCN(Cc2cccc(C(F)(F)F)c2)C1=O)c1cccc(F)c1 (centres undefined)	none (no result: Granule exo inh, Myeloid diff MLP)
Clc1cccc(CNC2CCC23CCCCC3)c1 (centres undefined)	none (no result: Granule exo inh, Myeloid diff MLP)
CCc1nnc2c(NCCc3ccc(OC)c(OC)c3)nc3ccccc3n12	GC-A act 40.1, NPR2 activator 53.5
N/C(=N\c1nc2c(c(=O)[nH]1)CCCC2)Nc1ccccc1	none
O=S1(=O)c2ccc(Br)cc2OC[C@@H](Cc2ccccc2)N1Cc1cn(CC2CCCCC2)nn1	none (no result: Granule exo inh, Myeloid diff MLP)
CCCCc1ccc(S(=O)(=O)NC2CCS(=O)(=O)C2)cc1 (centres undefined)	none
C#CCOCCOCCOCCNc1nc(N2CCN(C(=O)[C@H](CCCCN)n3cc([C@@H](N)CO)nn3)CC2)nc(N2CCN(C(=O)[C@H](Cc3ccc(O)cc3)n3cc([C@@H](N)CC(C)C)nn3)CC2)n1	Granule exo inh 68
COc1ccc(C)cc1N(C(=O)c1ccco1)C(C(=O)NC1CCCC1)c1ccc(N2CCOCC2)cc1 (centres undefined)	Myeloid diff MLP active
O=C(NC(NC(=S)N1CCOCC1)C(Cl)(Cl)Cl)c1ccc(Cl)cc1 (centres undefined)	Myeloid diff MLP active
Cn1cc(-c2ccccc2C(N)=O)c(=O)c2cc(Cl)ccc21	none
CCOc1ccc(-n2c(SCC(=O)Nc3ccc4c(c3)OCO4)nc3ccccc3c2=O)cc1	none
O=S(=O)(Nc1cccc(S(=O)(=O)N2CCCC2)c1)c1ccc(F)cc1	none
CC(C)c1nc(SCC(=O)NC2CCCC2)c2ccccc2n1	Myeloid diff MLP active
N#CC(C(=O)NCc1ccccc1)c1nc2ccccc2nc1N1CCCC1 (centres undefined)	Myeloid diff MLP active
C=C(C)Cn1c(-c2ccccc2)nc2ccccc21	none
CC1CC(C)CN(C(=O)Cn2nnc(-c3ccccc3)n2)C1 (centres undefined)	none
O=C1/C(=C/c2ccc(S(=O)(=O)O)cc2S(=O)(=O)O)CCc2ccccc21	none
CCOc1ccccc1N(C(=O)c1snc(C(N)=O)c1N)C(C(=O)NC1CCCC1)c1ccco1 (centres undefined)	none
C=C1[C@@H](O)[C@H](Cc2ccccc2)N(Cc2ccccc2Br)S1(=O)=O	none
CC(C)c1ccc(OCc2cccc(C(=O)N/N=C/c3cccnc3)c2)cc1	Myeloid diff MLP active
COC(=O)C1=C(C)N(Cc2ccccc2)C(=NCCc2cccnc2)N[C@H]1c1ccc(Br)cc1	Myeloid diff MLP active (no result: GC-A act, NPR2 activator)
CC1CCN(CCCNC(=O)c2cc3c(s2)-c2ccccc2OC3)CC1	none
CN1/C(=C\C(=S)NC(=O)c2cccc(Br)c2)C(C)(C)c2ccccc21	Myeloid diff MLP active
O=C(CN1CCCc2ccccc21)Nc1cc(S(=O)(=O)N2CCCC2)ccc1Cl	none
CC(C)(C)c1ccc(S(=O)(=O)/N=C2\C=C(NS(=O)(=O)c3ccccc3)C(=O)c3ccccc32)cc1	none
CC(=O)c1ccc(OCC(O)COc2ccc(C(C)=O)cc2)cc1	none
COc1ccc(NC(=O)CSc2nc(C3CC3)nc3ccccc23)cc1	Myeloid diff MLP active
Cc1ccc([C@@H]2[C@@H]3C(=O)N(c4ccccc4)C(=O)[C@@H]3[C@]3(C)C(=O)N(Cc4ccc(-c5ccccc5)cc4)CC(=O)N23)o1	GC-A act 49
O=[N+]([O-])c1ccc(Cl)c(/C=N/n2c(-c3ccncc3)n[nH]c2=S)c1	Myeloid diff MLP active
COC1=CC2(O)CCCC2=CC1=O (centres undefined)	Myeloid diff MLP active
COc1ccc(/C=C2\SC(=S)N(CCC(=O)NCCCN3CCOCC3)C2=O)cc1	none
C(=N\NC1=Nc2cccc3cccc1c23)/c1ccccc1	none
COC1=CC(=O)c2nc(Cl)ccc2C1=O	Granule exo inh 86, Myeloid diff MLP inconclusive
Cc1ccn2c(NC3CCCC3)c(-c3ccncc3)nc2c1	none
Cc1ccc(-c2c[n+]3c(n2-c2ccccc2)CCC3)cc1	Myeloid diff MLP inconclusive
N#C/C(=C/c1cccn1-c1cccc(C(=O)O)c1)c1ccc(Cl)cc1	Myeloid diff MLP active
O=C(CN1C(=O)NC2(CCCC2)C1=O)Nc1nc(-c2ccc(F)cc2)cs1	GC-A act 45
O=C(N/N=C/c1ccco1)c1ccccc1OCc1ccc(Br)cc1	Myeloid diff MLP active
CC(C)OCCCn1c(=N)c(C(N)=S)cc2c(=O)n3ccccc3nc21	Myeloid diff MLP active
